High-throughput results: PubChem BioAssay, several laboratories
LANA-H2B inh – blocks KSHV LANA binding to histone H2A/H2B | Q9QR71 | inhibition, % (test concentration not listed) | hit rate 0.6% among 320,000 | cell-free LANA-H2A/H2B peptide, fluorescence polarization; in the data active = inhibition mostly above about 10%, no sharp cut-off; inactive = mostly below about 6.7%
Target sequence (Q9QR71 whole entry, looked up): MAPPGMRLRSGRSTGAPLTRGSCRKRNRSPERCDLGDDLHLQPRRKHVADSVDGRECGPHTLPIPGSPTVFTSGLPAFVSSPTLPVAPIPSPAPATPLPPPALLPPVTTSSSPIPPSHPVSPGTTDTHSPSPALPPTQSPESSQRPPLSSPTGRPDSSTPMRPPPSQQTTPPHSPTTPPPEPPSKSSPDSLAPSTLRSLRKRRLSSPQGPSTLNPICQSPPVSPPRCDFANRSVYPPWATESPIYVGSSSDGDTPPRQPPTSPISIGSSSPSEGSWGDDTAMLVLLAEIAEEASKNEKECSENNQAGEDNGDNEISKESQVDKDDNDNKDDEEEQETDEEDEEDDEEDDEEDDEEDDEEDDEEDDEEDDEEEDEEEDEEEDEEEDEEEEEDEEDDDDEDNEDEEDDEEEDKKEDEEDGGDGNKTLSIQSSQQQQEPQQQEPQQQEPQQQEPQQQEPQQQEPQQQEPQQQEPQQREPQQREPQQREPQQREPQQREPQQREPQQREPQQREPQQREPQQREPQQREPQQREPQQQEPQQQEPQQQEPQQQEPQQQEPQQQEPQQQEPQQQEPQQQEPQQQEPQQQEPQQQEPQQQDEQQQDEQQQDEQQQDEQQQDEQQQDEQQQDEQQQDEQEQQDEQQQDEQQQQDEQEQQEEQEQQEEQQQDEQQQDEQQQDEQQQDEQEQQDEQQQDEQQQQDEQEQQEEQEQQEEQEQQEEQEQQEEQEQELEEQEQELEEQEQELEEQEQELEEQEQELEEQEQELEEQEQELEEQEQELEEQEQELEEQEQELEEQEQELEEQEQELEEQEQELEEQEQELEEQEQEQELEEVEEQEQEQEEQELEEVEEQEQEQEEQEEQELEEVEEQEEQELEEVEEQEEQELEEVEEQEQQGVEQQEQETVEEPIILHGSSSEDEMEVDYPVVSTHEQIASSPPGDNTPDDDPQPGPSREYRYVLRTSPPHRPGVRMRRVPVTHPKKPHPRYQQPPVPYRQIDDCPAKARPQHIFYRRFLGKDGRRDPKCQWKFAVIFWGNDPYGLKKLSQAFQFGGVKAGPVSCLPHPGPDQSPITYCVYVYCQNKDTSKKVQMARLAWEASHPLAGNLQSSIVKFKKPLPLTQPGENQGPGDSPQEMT
C-LANA FP – blocks KSHV LANA C-terminal domain binding to DNA. MBP-C-LANA/FAM-LBS DNA binding, fluorescence polarization. inhibition, % at 9 µM. hit rate 0.078% among 340,000;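 active = highest replicate inhibition at or above 60% at 9 µM, even if other replicates fall short; inactive = all replicates below 60% inhibition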;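 also: 0% = neutral control wells and 100% = 4 µM acridine orange control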
Keap1-Nrf2 PPI – inhibitors of human Keap1-Nrf2 protein-protein interaction; Q14145; Keap1 Kelch-Nrf2 peptide fluorescence polarization, 1536-well; inhibition, % at 9.4 µM; hit rate 0.15% among 340,000; AID 504523; in the data active = inhibition above about 12%;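 also: human Keap1 Kelch domain with fluorescein labeled Nrf2 9mer peptide probe; 0% = neutral control wells and 100% = peptide positive control; higher means more block of Keap1 binding to Nrf2 peptide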
Cardiac RTF inh – cardiac RTF calcium desensitization. inhibition, % at 7.15 µM. hit rate 0.12% among 340,000. P19429+P45379. IANBD-labeled cardiac RTF, Ca2+ fluorescence;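 active = inhibition above the mean inhibition of all tested compounds plus 3 SD, cut at about 17% in these data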;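 also: assay run at fixed EC70 calcium of 1.6 mM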
RTF Ca sens act – increases calcium sensitivity of human cardiac regulated thin filaments; P19429+P45379; hit rate 0.24% among 340,000; activation, % at 7.2 µM; IANBD-labeled TnC RTF fluorescence at EC20 calcium; 0% EC20 calcium, 100% full calcium;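 active = activation above the mean over all tested compounds plus 3 SD, cut at about 30% in these data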;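 also: rise in fluorescence read as greater calcium sensitivity of cardiac thin filaments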
An asterisk follows results filed as active. Only some compounds are listed: those with a hit (about 0.99% of all), similar ones and a draw of the others.

What do the screens show for `O=C1/C(=C/c2ccc(N3CCCC3)cc2)NC(=S)N1C1CC1`?
LANA-H2B inh: -14; C-LANA FP: -4; Keap1-Nrf2 PPI: -32; Cardiac RTF inh: -152; RTF Ca sens act: 56*

How did CN1CCN(c2nc3c(c(=O)n(C)c(=O)n3C)n2Cc2ccccc2F)CC1 do in these assays?
LANA-H2B inh: 3; C-LANA FP: 1; Keap1-Nrf2 PPI: 1; Cardiac RTF inh: 4; RTF Ca sens act: 52*

What do the screens show for `CCn1c(CC(=O)Nc2ccc(F)cc2)nnc1SCC(=O)NC1=NCCS1`?
LANA-H2B inh: 0; C-LANA FP: 1; Keap1-Nrf2 PPI: 0; Cardiac RTF inh: -12; RTF Ca sens act: -5

How did CCN(C[C@H]1N[C@@](Cc2ccccc2)(C(=O)OC)[C@H]2C(=O)N(C)C(=O)[C@@H]12)C(=O)NC(C)C do in these assays?
LANA-H2B inh: active; C-LANA FP: -1; Keap1-Nrf2 PPI: 0; Cardiac RTF inh: -1; RTF Ca sens act: -4

What do the screens show for `CC(C)N(Cc1ccccc1)C(=O)COC(=O)/C=C/c1cnc2ccccc2n1`?
LANA-H2B inh: 1; C-LANA FP: 2; Keap1-Nrf2 PPI: 2; Cardiac RTF inh: 5; RTF Ca sens act: 3

How did COc1cc(Br)ccc1C1CC(=O)C(C)C(c2ccc(Br)cc2OC)N1 (stereo unspecified) do in these assays?
LANA-H2B inh: -7; C-LANA FP: -2; Keap1-Nrf2 PPI: -2; Cardiac RTF inh: -11; RTF Ca sens act: -1

Results for Cc1ccc(NC(=O)CC2OC(=O)c3ccccc32)cc1S(=O)(=O)N1CCCCCC1 (stereo unspecified) ?
LANA-H2B inh: 11*; C-LANA FP: 2; Keap1-Nrf2 PPI: -2; Cardiac RTF inh: -2; RTF Ca sens act: 2

Results for Cc1cc(C)cc(NC(=O)CN2C(=O)NC(Cc3c[nH]c4ccccc34)C2=O)c1 (stereo unspecified) ?
LANA-H2B inh: -2; C-LANA FP: 1; Keap1-Nrf2 PPI: 4; Cardiac RTF inh: -1; RTF Ca sens act: -6

What do the screens show for `CCn1c(=O)c(C(=O)CN2CCCc3ccccc32)c(N)n(Cc2ccccc2)c1=O`?
LANA-H2B inh: -4; C-LANA FP: 1; Keap1-Nrf2 PPI: -5; Cardiac RTF inh: -67; RTF Ca sens act: 31*

How did COc1ccc(N(C(=O)c2snc(C(N)=O)c2N)C(C(=O)NC2CCCC2)c2cc(OC)ccc2OC)c(OC)c1 (stereo unspecified) do in these assays?
LANA-H2B inh: 7; C-LANA FP: 1; Keap1-Nrf2 PPI: 6; Cardiac RTF inh: 2; RTF Ca sens act: 3

What do the screens show for `O=C(c1cc([N+](=O)[O-])cc([N+](=O)[O-])c1)N(Cc1nnc(-c2ccccc2Cl)o1)C1CC1`?
LANA-H2B inh: 3; C-LANA FP: 0; Keap1-Nrf2 PPI: -6; Cardiac RTF inh: 10; RTF Ca sens act: 5

Results for Cc1cccc(CN2C3=NCCCN3c3ccccc32)c1 ?
LANA-H2B inh: -2; C-LANA FP: 1; Keap1-Nrf2 PPI: 5; Cardiac RTF inh: 5; RTF Ca sens act: 0

What do the screens show for `COc1ccc2oc(C(=O)Nc3nc(C)cs3)c(C)c2c1`?
LANA-H2B inh: 73*; C-LANA FP: 0; Keap1-Nrf2 PPI: 3; Cardiac RTF inh: -5; RTF Ca sens act: -2

Results for CCOc1ccc(S(=O)(=O)N2CCC(C(=O)N3CCCCCC3)CC2)cc1Cl ?
LANA-H2B inh: 3; C-LANA FP: 2; Keap1-Nrf2 PPI: 7; Cardiac RTF inh: -7; RTF Ca sens act: -1

What do the screens show for `O=c1c2ccccc2nc(/C=C/c2ccccc2)n1CCCO`?
LANA-H2B inh: 3; C-LANA FP: -3; Keap1-Nrf2 PPI: 2; Cardiac RTF inh: 3; RTF Ca sens act: -9

Results for CN(C(=O)CN1C(=O)S/C(=C\c2ccc(Cl)cc2)C1=O)C1CCS(=O)(=O)C1 (stereo unspecified) ?
LANA-H2B inh: 11*; C-LANA FP: 0; Keap1-Nrf2 PPI: -5; Cardiac RTF inh: -4; RTF Ca sens act: -1

How did O=C(Cc1ccc(Br)cc1)N1CCc2ccccc2C1 do in these assays?
LANA-H2B inh: 1; C-LANA FP: -5; Keap1-Nrf2 PPI: -3; Cardiac RTF inh: -7; RTF Ca sens act: -4

How did Cc1nn(-c2ccccc2)c(N2CCCC2)c1/C=C1\N=C(c2ccc(OC(C)C)cc2)OC1=O do in these assays?
LANA-H2B inh: 2; C-LANA FP: 3; Keap1-Nrf2 PPI: 0; Cardiac RTF inh: -61; RTF Ca sens act: 64*

How did COc1ccccc1C(=O)NCCC(=O)NCC1COc2ccccc2O1 (stereo unspecified) do in these assays?
LANA-H2B inh: 23*; C-LANA FP: 0; Keap1-Nrf2 PPI: 0; Cardiac RTF inh: -1; RTF Ca sens act: -1

Results for O=C(N=C1SC2CS(=O)(=O)CC2N1CCc1ccc(F)cc1)C1CCCCC1 (stereo unspecified) ?
LANA-H2B inh: 4; C-LANA FP: 0; Keap1-Nrf2 PPI: 3; Cardiac RTF inh: 1; RTF Ca sens act: 2

Results for C/C(=N/NC(=O)c1cc(-c2cccc([N+](=O)[O-])c2)n[nH]1)c1cccc(O)c1 ?
LANA-H2B inh: 15*; C-LANA FP: -1; Keap1-Nrf2 PPI: -4; Cardiac RTF inh: -13; RTF Ca sens act: 2
